# Laboratory results: article PMC7862700, “An all-to-all approach to the identification of sequence-specific readers for epigenetic DNA modifications on cytosine”
# Legend:
# Assay in all cases: DAPPL (digital affinity profiling via proximity ligation, sequencing); 10 mM Tris-HCl pH 7.5, 50 mM NaCl, 1 mM DTT, 4% glycerol, room temperature, 30 min; GST-TFs on glutathione beads, 16-mer random dsDNA library, 0.1% formaldehyde crosslink after washing; high values mean tight binding
# FEV = target: T1, FEV (Homo sapiens, UniProt Q99581 1-238); settings: protein: recombinant; tags: N-terminal GST; dsDNA, one strand shown
# T1 sequence: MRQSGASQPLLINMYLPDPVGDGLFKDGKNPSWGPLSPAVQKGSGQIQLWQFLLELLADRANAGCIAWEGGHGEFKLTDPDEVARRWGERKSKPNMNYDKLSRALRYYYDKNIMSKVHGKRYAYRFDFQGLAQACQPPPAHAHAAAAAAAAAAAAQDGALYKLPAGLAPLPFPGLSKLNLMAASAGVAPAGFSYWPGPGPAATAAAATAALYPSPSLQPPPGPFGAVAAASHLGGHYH
# Summary of the method: (§1)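 Beads coated with glutathione captured GST-fused human transcription factors that had been expressed in yeast, and the factors were then given DNA barcodes and pooled with a tag-only sample. The pools were incubated with 200 nmole of a random double-stranded 16-mer DNA library in Tris/NaCl/DTT/glycerol buffer for 30 min at room temperature, washed, crosslinked with 0.1% formaldehyde and proximity-ligated with BsaI/T4 ligase at 37 °C for 1 h. PCR amplification and Illumina NextSeq500 sequencing came last. Binding signal is each hexamer's read frequency for a factor divided by its frequency for the tag-only sample.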
# ETV5 = ETV5 (Homo sapiens, UniProt P41161 1-510); settings: protein: recombinant; tags: N-terminal GST; dsDNA, one strand shown
# Summary of the method: as §1
# HSF1 = HSF1 (Homo sapiens, UniProt Q00613 1-529); settings: protein: recombinant; tags: N-terminal GST; chain copies: 3; dsDNA, one strand shown
# Summary of the method: as §1
# SPIC = target: T2, SPIC (Homo sapiens, UniProt Q8N5J4 1-248); settings: protein: recombinant; tags: N-terminal GST; dsDNA, one strand shown
# T2 sequence: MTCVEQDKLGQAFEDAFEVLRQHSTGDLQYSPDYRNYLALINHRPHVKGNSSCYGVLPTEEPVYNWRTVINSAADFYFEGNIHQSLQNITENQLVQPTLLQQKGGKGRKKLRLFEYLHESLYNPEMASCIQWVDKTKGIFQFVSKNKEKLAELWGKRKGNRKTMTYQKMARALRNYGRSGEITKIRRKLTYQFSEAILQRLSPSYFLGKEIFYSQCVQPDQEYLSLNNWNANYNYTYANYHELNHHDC
# Summary of the method: as §1
# ELF4 = ELF4 (Homo sapiens, UniProt Q99607 1-663); settings: protein: recombinant; tags: N-terminal GST; dsDNA, one strand shown
# Summary of the method: as §1
# ELK4 = target: T3, ELK4 (Homo sapiens, UniProt P28324-2 1-405); settings: protein: recombinant; tags: N-terminal GST; dsDNA, one strand shown
# T3 sequence: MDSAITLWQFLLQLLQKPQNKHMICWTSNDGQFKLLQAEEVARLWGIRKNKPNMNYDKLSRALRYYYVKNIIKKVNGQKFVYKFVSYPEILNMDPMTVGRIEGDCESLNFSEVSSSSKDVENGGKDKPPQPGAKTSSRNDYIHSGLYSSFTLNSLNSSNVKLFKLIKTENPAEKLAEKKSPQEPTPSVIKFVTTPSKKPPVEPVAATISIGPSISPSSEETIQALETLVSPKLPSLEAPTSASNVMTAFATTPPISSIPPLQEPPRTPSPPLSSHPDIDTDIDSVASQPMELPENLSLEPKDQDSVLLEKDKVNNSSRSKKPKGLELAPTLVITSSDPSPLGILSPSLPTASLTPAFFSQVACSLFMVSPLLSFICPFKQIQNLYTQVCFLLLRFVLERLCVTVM
# Summary of the method: as §1
# ETV2 = target: T4, ETV2 (Homo sapiens, UniProt O00321 1-342); settings: protein: recombinant; tags: N-terminal GST; dsDNA, one strand shown
# T4 sequence: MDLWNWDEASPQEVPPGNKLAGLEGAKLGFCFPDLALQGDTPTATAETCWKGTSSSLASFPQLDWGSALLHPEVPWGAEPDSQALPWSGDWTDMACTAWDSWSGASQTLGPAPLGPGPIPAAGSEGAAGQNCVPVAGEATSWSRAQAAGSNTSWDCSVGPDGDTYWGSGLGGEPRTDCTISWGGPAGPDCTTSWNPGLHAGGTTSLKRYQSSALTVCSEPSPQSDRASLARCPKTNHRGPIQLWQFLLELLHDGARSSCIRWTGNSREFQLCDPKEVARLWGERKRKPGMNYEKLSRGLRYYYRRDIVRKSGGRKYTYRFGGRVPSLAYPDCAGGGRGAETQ
# Summary of the method: as §1
# ELF3 = target: T5, ELF3 (Homo sapiens, UniProt P78545 1-371); settings: protein: recombinant; tags: N-terminal GST; dsDNA, one strand shown
# T5 sequence: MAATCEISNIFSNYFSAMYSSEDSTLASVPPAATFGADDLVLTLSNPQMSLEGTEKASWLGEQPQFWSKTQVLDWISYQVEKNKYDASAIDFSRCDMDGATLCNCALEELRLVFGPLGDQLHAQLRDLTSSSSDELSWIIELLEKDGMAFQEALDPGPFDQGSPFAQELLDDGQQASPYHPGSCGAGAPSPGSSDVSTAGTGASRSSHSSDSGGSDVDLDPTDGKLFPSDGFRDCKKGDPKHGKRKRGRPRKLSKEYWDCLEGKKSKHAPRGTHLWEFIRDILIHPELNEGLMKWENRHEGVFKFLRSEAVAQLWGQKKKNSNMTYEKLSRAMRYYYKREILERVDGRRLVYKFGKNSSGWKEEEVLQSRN
# Summary of the method: as §1
# CRX = CRX (Homo sapiens, UniProt O43186 1-299); settings: protein: recombinant; tags: N-terminal GST; dsDNA, one strand shown
# Summary of the method: as §1
# ETV1 = ETV1 (Homo sapiens, UniProt P50549 1-477); settings: protein: recombinant; tags: N-terminal GST; dsDNA, one strand shown
# Summary of the method: as §1
# ERF = target: T6, ERF (Homo sapiens, UniProt P50548 1-548); settings: protein: recombinant; tags: N-terminal GST; dsDNA, one strand shown
# T6 sequence: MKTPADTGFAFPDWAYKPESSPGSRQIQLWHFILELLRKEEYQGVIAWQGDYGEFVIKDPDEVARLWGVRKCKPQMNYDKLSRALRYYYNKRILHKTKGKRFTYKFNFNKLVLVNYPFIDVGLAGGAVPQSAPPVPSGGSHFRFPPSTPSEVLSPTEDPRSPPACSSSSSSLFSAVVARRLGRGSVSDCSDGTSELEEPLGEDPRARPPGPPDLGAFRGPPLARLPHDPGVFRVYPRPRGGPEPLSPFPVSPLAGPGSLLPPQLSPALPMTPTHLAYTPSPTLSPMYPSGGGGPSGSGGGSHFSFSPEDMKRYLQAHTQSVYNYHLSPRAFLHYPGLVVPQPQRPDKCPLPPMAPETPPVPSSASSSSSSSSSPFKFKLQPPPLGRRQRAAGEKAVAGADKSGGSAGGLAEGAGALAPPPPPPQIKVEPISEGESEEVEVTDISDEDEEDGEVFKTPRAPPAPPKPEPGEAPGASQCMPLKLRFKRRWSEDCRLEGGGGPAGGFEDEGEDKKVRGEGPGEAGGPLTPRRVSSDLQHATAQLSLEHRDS
# Summary of the method: as §1
# ETV3L = target: T7, ETV3L (Homo sapiens, UniProt Q6ZN32 1-361); settings: protein: recombinant; tags: N-terminal GST; dsDNA, one strand shown
# T7 sequence: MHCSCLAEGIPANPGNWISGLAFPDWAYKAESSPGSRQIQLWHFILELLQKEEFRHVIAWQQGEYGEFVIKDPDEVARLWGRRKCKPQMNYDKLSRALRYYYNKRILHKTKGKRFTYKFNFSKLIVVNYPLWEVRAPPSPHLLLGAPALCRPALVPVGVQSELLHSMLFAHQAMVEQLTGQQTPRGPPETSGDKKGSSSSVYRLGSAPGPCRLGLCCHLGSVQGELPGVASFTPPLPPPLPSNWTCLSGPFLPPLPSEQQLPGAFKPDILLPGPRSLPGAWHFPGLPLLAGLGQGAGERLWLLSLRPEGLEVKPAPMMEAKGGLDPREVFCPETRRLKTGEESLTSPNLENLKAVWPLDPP
# Summary of the method: as §1
# ETS2 = target: T8, ETS2 (Homo sapiens, UniProt P15036 1-469); settings: protein: recombinant; tags: N-terminal GST; dsDNA, one strand shown
# T8 sequence: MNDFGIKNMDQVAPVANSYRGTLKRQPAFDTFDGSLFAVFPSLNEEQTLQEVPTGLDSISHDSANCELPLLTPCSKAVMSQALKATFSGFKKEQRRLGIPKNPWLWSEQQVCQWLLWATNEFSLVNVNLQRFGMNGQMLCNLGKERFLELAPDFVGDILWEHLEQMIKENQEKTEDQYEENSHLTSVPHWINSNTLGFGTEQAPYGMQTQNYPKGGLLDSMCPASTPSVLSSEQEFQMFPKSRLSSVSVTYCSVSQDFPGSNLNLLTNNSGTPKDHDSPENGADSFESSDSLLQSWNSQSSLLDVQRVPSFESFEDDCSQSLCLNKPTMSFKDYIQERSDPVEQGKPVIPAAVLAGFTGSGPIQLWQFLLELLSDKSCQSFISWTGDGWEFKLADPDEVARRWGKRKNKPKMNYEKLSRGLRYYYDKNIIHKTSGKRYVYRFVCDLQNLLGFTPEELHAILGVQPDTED
# Summary of the method: as §1
# SPDEF = target: T9, SPDEF (Homo sapiens, UniProt O95238 1-335); settings: protein: recombinant; tags: N-terminal GST; dsDNA, one strand shown
# T9 sequence: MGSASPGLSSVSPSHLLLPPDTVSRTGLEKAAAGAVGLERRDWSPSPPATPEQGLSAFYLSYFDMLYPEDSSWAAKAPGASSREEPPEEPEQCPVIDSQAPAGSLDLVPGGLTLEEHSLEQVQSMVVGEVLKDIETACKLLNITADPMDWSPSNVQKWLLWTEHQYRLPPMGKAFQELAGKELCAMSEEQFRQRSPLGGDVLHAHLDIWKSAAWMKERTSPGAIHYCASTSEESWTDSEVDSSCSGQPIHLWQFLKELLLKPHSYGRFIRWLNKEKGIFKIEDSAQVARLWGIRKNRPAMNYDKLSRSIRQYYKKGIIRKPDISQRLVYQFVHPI
# Summary of the method: as §1
# ETV7 = target: T10, ETV7 (Homo sapiens, UniProt Q9Y603 1-341); settings: protein: recombinant; tags: N-terminal GST; dsDNA, one strand shown
# T10 sequence: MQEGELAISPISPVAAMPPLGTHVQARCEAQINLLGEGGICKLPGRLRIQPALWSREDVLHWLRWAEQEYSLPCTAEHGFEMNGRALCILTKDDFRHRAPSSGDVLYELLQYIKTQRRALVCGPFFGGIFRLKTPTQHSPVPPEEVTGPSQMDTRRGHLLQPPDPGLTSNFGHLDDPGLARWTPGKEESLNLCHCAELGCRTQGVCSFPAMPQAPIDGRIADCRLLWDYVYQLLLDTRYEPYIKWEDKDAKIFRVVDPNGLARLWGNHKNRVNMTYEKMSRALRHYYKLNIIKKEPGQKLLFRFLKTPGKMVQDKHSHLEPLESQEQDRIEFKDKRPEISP
# Summary of the method: as §1
# ELF5 = target: T11, ELF5 (Homo sapiens, UniProt Q9UKW6-2 1-255); settings: protein: recombinant; tags: N-terminal GST; dsDNA, one strand shown
# T11 sequence: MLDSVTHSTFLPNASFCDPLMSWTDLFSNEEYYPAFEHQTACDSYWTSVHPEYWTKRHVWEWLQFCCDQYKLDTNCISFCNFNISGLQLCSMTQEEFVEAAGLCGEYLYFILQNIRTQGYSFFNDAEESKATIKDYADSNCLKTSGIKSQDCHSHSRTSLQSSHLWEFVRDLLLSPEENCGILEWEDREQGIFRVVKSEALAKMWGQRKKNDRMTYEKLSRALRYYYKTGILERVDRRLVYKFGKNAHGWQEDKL
# Summary of the method: as §1
# ETV3 = target: T12, ETV3 (Homo sapiens, UniProt P41162-2 1-143); settings: protein: recombinant; tags: N-terminal GST; dsDNA, one strand shown
# T12 sequence: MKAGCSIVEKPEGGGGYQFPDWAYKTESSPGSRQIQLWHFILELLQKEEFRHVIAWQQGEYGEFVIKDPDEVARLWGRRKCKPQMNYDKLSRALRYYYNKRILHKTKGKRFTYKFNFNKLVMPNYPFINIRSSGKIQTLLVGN
# Summary of the method: as §1
# ETV6 = ETV6 (Homo sapiens, UniProt P41212 1-452); settings: protein: recombinant; tags: N-terminal GST; dsDNA, one strand shown
# Summary of the method: as §1
# Chain of ETV5 (P41161 whole entry): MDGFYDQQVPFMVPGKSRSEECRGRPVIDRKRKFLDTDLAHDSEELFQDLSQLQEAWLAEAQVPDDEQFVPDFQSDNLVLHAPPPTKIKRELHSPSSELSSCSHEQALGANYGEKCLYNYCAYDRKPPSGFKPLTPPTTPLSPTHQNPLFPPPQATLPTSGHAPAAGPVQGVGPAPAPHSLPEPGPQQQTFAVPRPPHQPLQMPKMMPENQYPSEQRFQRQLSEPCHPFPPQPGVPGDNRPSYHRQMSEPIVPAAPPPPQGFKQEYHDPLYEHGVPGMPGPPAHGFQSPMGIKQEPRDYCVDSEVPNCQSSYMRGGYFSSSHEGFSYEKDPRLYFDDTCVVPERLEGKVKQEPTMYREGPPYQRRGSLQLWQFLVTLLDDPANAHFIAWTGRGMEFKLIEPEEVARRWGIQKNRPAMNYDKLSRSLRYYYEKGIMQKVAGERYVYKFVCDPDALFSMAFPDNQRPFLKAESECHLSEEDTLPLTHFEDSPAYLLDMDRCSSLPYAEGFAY
# Chain of ETV6 (P41212 whole entry): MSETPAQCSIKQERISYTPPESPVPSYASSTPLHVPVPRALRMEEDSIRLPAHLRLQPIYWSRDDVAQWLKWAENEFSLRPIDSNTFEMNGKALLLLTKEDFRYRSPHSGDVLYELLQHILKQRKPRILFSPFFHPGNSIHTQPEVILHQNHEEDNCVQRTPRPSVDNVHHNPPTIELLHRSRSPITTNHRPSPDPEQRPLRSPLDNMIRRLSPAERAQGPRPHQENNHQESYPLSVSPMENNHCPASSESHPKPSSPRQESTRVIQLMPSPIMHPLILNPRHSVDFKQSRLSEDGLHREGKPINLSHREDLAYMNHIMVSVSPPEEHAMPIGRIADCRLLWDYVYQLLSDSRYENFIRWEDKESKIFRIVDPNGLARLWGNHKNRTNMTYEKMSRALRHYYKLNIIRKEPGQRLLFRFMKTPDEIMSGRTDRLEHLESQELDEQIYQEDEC
# Chain of HSF1 (Q00613 whole entry): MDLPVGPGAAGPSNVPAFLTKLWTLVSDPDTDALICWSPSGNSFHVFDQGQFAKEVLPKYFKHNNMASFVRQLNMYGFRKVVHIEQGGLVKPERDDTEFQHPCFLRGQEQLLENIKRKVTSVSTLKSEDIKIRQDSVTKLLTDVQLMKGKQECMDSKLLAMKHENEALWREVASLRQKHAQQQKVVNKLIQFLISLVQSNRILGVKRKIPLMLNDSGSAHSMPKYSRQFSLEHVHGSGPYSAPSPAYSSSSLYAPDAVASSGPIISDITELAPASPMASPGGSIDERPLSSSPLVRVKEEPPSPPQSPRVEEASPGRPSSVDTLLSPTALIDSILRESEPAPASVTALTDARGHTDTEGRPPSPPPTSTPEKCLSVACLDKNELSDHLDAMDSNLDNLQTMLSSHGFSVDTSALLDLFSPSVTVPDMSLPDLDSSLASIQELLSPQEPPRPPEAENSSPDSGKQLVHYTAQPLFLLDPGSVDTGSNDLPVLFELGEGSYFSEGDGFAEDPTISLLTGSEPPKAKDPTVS
# Chain of ETV1 (P50549 whole entry): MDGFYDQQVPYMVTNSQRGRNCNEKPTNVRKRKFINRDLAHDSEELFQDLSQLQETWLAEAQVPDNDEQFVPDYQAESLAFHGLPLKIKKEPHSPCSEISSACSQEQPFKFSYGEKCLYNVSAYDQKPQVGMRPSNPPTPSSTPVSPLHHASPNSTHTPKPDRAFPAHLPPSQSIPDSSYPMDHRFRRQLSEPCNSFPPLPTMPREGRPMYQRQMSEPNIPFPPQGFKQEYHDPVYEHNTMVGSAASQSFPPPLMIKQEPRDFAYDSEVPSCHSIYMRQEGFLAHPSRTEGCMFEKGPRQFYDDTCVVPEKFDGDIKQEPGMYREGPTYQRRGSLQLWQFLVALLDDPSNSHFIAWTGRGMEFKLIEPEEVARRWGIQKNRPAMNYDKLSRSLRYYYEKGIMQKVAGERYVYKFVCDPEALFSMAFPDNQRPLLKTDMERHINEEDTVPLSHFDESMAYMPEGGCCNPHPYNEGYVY
# Chain of ELF4 (Q99607 whole entry): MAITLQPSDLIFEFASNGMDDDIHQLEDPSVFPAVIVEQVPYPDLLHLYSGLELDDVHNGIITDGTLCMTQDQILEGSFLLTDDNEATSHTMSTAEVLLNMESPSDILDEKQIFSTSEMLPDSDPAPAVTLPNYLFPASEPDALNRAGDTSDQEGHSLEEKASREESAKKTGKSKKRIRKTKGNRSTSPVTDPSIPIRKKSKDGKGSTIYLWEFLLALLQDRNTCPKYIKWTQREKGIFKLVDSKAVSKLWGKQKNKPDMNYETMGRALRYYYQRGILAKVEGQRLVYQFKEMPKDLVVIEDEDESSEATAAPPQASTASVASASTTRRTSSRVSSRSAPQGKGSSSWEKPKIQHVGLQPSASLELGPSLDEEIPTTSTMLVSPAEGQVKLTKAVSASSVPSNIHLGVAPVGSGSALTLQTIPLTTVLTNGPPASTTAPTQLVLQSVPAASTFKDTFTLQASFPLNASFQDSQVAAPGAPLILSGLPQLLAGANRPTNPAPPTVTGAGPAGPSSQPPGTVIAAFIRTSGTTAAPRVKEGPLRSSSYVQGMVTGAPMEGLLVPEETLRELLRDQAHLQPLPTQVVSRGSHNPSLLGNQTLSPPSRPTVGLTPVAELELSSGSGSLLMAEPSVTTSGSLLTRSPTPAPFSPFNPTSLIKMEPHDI
# Chain of CRX (O43186 whole entry): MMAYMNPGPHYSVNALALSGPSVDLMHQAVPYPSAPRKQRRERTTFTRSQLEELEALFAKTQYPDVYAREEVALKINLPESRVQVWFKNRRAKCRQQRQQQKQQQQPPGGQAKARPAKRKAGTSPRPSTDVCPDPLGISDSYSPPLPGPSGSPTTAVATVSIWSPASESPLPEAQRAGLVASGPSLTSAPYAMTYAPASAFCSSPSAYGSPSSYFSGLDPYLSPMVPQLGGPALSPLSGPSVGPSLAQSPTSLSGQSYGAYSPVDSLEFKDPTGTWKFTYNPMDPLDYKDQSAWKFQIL
sequence,measurement,setting,value
CTCCGC,binding signal,FEV,"1.43 fold enrichment (6-mer frequency, TF over GST control)"
same,binding signal,ETV5,"1.52 fold enrichment (6-mer frequency, TF over GST control)"
same,binding signal,HSF1,"1.15 fold enrichment (6-mer frequency, TF over GST control)"
same,binding signal,SPIC,"1.51 fold enrichment (6-mer frequency, TF over GST control)"
same,binding signal,ELF4,"1.67 fold enrichment (6-mer frequency, TF over GST control)"
same,binding signal,ELK4,"1.39 fold enrichment (6-mer frequency, TF over GST control)"
same,binding signal,ETV2,"1.57 fold enrichment (6-mer frequency, TF over GST control)"
same,binding signal,ELF3,"1.38 fold enrichment (6-mer frequency, TF over GST control)"
same,binding signal,CRX,"1.3 fold enrichment (6-mer frequency, TF over GST control)"
same,binding signal,ETV1,"1.56 fold enrichment (6-mer frequency, TF over GST control)"
same,binding signal,ERF,"1.47 fold enrichment (6-mer frequency, TF over GST control)"
same,binding signal,ETV3L,"1.56 fold enrichment (6-mer frequency, TF over GST control)"
same,binding signal,ETS2,"1.52 fold enrichment (6-mer frequency, TF over GST control)"
same,binding signal,SPDEF,"1.54 fold enrichment (6-mer frequency, TF over GST control)"
same,binding signal,ETV7,"1.31 fold enrichment (6-mer frequency, TF over GST control)"
same,binding signal,ELF5,"1.48 fold enrichment (6-mer frequency, TF over GST control)"
same,binding signal,ETV3,"1.59 fold enrichment (6-mer frequency, TF over GST control)"
same,binding signal,ETV6,"1.44 fold enrichment (6-mer frequency, TF over GST control)"
